# Test results: PubChem BioAssay
# Values without a mark were called inactive. The source made the active and inactive calls.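 Rule for the calls: active = mean inhibition over 43.08%, the solvent-only control mean plus 3 SD; inactive = the rest.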
# Molecular target: Nuclear receptor coactivator 3 (Homo sapiens) (UniProt Q9Y6Q9)
# Assay: SRC3 coactivator transcriptional activity inhibitors, confirmation, cell-based, luminescence, quadruplicate (AID 588792);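 note: 0% = DMSO treated cells and 100% = gossypol at 36 µM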
# Details: HEK293 GAL4-SRC3 luciferase reporter, at 3.6 µM, hits give high values
# Chain of Nuclear receptor coactivator 3 (Homo sapiens) (Q9Y6Q9 whole entry, looked up): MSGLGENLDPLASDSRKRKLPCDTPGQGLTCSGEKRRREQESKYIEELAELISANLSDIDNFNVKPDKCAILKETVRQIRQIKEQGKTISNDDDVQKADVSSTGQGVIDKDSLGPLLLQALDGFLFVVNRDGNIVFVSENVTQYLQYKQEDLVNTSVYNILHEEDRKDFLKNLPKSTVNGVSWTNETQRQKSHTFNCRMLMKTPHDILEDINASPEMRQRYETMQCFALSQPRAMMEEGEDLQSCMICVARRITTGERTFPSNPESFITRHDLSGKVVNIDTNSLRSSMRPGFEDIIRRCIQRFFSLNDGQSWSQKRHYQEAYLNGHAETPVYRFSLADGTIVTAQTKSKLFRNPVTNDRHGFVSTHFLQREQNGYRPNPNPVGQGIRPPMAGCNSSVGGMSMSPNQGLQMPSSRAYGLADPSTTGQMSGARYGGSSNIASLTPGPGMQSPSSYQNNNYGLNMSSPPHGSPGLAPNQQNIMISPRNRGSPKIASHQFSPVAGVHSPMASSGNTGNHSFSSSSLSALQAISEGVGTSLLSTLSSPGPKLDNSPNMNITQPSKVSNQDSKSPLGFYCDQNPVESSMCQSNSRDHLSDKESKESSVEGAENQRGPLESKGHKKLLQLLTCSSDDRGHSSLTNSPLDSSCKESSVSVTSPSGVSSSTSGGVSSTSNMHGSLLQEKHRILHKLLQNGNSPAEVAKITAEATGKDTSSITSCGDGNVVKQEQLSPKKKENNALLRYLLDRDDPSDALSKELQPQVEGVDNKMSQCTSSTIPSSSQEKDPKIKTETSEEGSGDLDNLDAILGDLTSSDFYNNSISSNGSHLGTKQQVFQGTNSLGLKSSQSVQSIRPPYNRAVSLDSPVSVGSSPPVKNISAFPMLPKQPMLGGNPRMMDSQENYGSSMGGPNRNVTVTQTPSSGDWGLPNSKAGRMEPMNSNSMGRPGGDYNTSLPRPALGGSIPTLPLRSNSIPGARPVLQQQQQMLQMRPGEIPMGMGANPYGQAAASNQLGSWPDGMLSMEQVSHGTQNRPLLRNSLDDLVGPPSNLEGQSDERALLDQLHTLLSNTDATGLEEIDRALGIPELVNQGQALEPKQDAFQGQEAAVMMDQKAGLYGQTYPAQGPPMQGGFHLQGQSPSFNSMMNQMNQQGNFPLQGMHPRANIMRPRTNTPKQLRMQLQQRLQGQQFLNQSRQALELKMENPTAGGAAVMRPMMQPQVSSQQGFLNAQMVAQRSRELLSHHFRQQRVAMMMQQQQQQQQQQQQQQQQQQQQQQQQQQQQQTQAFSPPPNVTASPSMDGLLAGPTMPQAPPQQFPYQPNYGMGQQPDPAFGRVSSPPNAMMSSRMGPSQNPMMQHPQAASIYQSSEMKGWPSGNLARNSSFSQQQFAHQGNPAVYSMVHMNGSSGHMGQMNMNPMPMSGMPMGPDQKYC
row,SMILES,inhibition
1,CC(C)Cn1c(N)c(C(=O)CSc2ccc3c(c2)OCCO3)c(=O)n(C)c1=O,35.5%
2,Cc1sc2ncnc(N3CCC(C(=O)Nc4ccccc4C(C)(C)C)CC3)c2c1C,35.8%
3,COc1cc(C(=O)OCC(=O)Nc2sccc2C(N)=O)cc(OC)c1OC,42.7%
4,CCCCCCCCCCCCCCCCCCNc1ccn(C2OC(COP(=O)(O)OCC3OC(n4cc(F)c(=O)[nH]c4=O)CC3O)C(O)C2O)c(=O)n1 (stereo not given),52.3% (active)
5,C=CCOc1ccccc1CNc1ccc2c(c1)OCCO2,25.2%
6,O=C(N/N=C(\c1ccccc1)c1ccccn1)c1ccccc1Cl,35.8%
7,O=C(Nc1nc(-c2ccccc2)cs1)C1CCCN(S(=O)(=O)c2ccccc2)C1 (stereo not given),-1.67%
8,CN=C1S/C(=C\c2cc(C)n(-c3ccccc3F)c2C)C(=O)N1C,-15.3%
9,CC(=O)NC(c1cc(Cl)c2cccnc2c1O)C(C)C (stereo not given),31.1%
10,CN(C)/C=C/C(=O)c1ccc2noc(-c3ccccc3)c2c1,55.5% (active)
11,COc1ccc(-c2coc3c(C(=O)Nc4cc(OC)c(OC)c(OC)c4)cccc23)c(C)c1,19.8%
12,Nc1nc(/C=C/c2cccnc2)nc(-c2ccccc2O)n1,-12.6%
13,COc1cccc(/C=N/NC(=O)c2cc3c(OC)cccc3[nH]2)c1O,28.5%
14,CCCc1c(C)nc2ccccc2c1SCCC#N,29.6%
15,CCN(CC)c1ccc2cc(NC(=O)CCC(=O)O)c(=O)oc2c1,68.4% (active)
16,COc1cc(Cl)cc(/C=N\NC(=O)c2ccc3c(c2)OCO3)c1O,24.7%
17,O=[N+]([O-])c1ccc(O)c(/C=N/Nc2ccc(Cl)nn2)c1,87.2% (active)
18,CN(C)CCCN1C(=O)c2cccc3c([N+](=O)[O-])ccc(c23)C1=O,17.8%
19,CC(=O)NC(c1ccccc1)c1cc(Cl)c2cccnc2c1O (stereo not given),29.2%
20,COc1ccc(NS(=O)(=O)c2ccc(NC(=O)c3ccc(N(C)S(C)(=O)=O)cc3)cc2)c(OC)c1,12.3%

row,SMILES,inhibition
1,CN1CC(=O)N2C(c3ccc(Cl)cc3)c3[nH]c4ccccc4c3C[C@H]2C1=O (stereo not given in full),41.6%
2,c1ccc(-c2noc(-c3ccc4c(c3)OCO4)n2)nc1,17.6%
3,O=C(N/N=C/c1cc([N+](=O)[O-])ccc1O)c1cccc(N2CCCC2=O)c1,15.9%
4,CC(C)(C)S(=O)N1Cc2cc(C(=O)NCC(F)(F)F)nc(-c3cccc(-c4cccc(F)c4)c3)c2[C@@H]1CCO (stereo not given in full),10.3%
5,COc1ccc(CN(C)C(=O)c2ccc(OCC(=O)Nc3cccc(C(F)(F)F)c3)c(OC)c2)cc1,4.69%
6,O=S(=O)(/C(=C\c1ccc(C(F)(F)F)cc1)c1nc2ccccc2[nH]1)c1ccccc1,69.8% (active)
7,CC(=O)N1CCN(c2ncnc3ccccc23)CC1,29.2%
8,CCN1/C(=C/c2ccc3cc(C)cc(C)c3[n+]2CC)Sc2cc(C)ccc21,39.4%
9,OCCNc1ncnc2ccc(Br)cc12,21.8%
10,CCCCN(CCCC)c1ncnc2nc[nH]c12,43.2% (active)
11,Oc1ccc(Nc2nc(N3CCCC3)c3ccccc3n2)cc1,25.6%
12,Cn1c(/C(C#N)=C/c2ccc(-c3ccc(S(N)(=O)=O)cc3)o2)nc2ccccc21,27.9%
13,Cc1cc(CNC(=O)c2cccc([N+](=O)[O-])c2C)c2ccccc2n1,13.9%
14,CC(C)(C)OC(=O)NCCCC[C@H](NC(=O)c1nc[nH]c1C(=O)N[C@@H](CCCCNC(=O)OC(C)(C)C)C(=O)OC(C)(C)C)C(=O)OC(C)(C)C,-4.98%
15,Cc1nnsc1C(=O)N/N=C/c1ccc2ccccc2c1O,84.2% (active)
16,CCN(CC)c1ccc(/C=N/NC(=O)CCC(=O)NCc2ccccc2)c(O)c1,22.7%
17,Cc1[nH]ccc2cc3nc4ccccc4c3cc12,13.9%
18,CCOC(=O)c1ccccc1OC(=O)NNc1ccccc1,15.6%
19,Oc1ccc(-c2n[nH]c(=S)n2-c2ccc3c(c2)OCCO3)c(O)c1,50% (active)
20,Cn1nnnc1N=N/C(=N/Nc1ccccc1)c1ccccc1,79.8% (active)
